Experiment [1] can be described thus: qHTS assay to identify small molecule agonists of the vitamin D receptor (VDR) signaling pathway - cell viability counter screen (AID 743224; active means well fitted curve in the direction sought with a large enough effect in the repeat runs; an effect the other way counts as inactive or inconclusive; further: nearly all actives have a fitted effect of over 50% in size; further: potency means the concentration at half of the fitted maximal effect). The essentials:
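In parallel with the bla FRET readout, cytotoxicity toward VDR-bla cells after 16 h compound exposure was assessed by CellTiter-Glo, with luminescence recorded after a 30 min room-temperature incubation.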
For orientation: In qHTS, concentration-response curves come from the screen itself.

A short description of experiment [2]: qHTS assay to identify small molecule antagonists of the vitamin D receptor (VDR) signaling pathway - cell viability counter screen (AID 743225; active means well fitted curve in the direction sought with a large enough effect in the repeat runs; an effect the other way counts as inactive or inconclusive; further: nearly all actives have a fitted effect of over 50% in size). In outline: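 Viability counter screen run in the same wells as the beta-lactamase reporter assay: HEK 293T VDR-UAS-bla cells, 16 h compound exposure at 37C with 3 nM (final) 1-alpha,25-dihydroxyvitamin D3. CellTiter-Glo luminescence, 30 min, room temperature.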

Experiment [3] in a line: qHTS assay to identify small molecule agonists of the NFkB signaling pathway - cell viability counter screen (AID 1159515). Further: series mostly up to about 61 µM; nearly all actives have a fitted effect of over 55% in size. In outline: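 Plate 2,000 NFkB-bla ME-180 cells/well; incubate overnight. Add compounds, 5 hr at 37 C. Add FRET substrate, 1.5 hr RT. Add CellTiter-Glo, 30 min RT; read luminescence.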
A short description of experiment [4]: qHTS assay to identify small molecule agonists of the endoplasmic reticulum stress response signaling pathway (AID 1159516; active means well fitted activation curve with a large enough effect in the signal ratio in the repeat runs, not every such curve was filed as active; the % refers to the signal ratio). The essentials: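 Beta-lactamase expression from the ER stress response element in HeLa reporter cells is quantified with the LiveBLAzer B/G FRET substrate, read at 405 nm excitation after 2 hr at room temperature, following 5 hr compound treatment at 37 C.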

Experiment [5] is described as follows: qHTS assay to identify small molecule agonists of the endoplasmic reticulum stress response signaling pathway - cell viability counter screen (AID 1159517). Further: series mostly up to about 61 µM; nearly all actives have a fitted effect of over 50% in size. In outline: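 In parallel with the ESRE reporter read, cytotoxicity was scored by CellTiter-Glo luminescence (30 min, room temperature) on HeLa ESRE-bla cells dosed for 5 hr.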
Experiment [6] is described as follows: qHTS assay to identify small molecule antagonists of the retinoid-related orphan receptor gamma (ROR-gamma) signaling pathway - cell viability counter screen (AID 1159520; active means well fitted curve in the direction sought with a large enough effect in the repeat runs; an effect the other way counts as inactive or inconclusive; further: nearly all actives have a fitted effect of over 50% in size). The essentials: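 Tet-on ROR gamma CHO cells were given compounds for 2 hr, then doxycycline hyclate at 1 uM final, and incubated 16 hr at 37 C. Viability was measured as ATP content by CellTiter-Glo luminescence.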

Experiment [7] in a line: qHTS assay to identify small molecule agonists of the AP-1 signaling pathway - cell viability counter screen (AID 1159525). Further: nearly all actives have a fitted effect of over 55% in size. Further: potency means the concentration at half of the fitted maximal effect. The essentials:
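Same-well cytotoxicity counter screen of the Tox21 10K library in ME-180 cells. The readout is ATP-dependent luminescence after 5 h compound treatment. Data are normalised to DMSO and tetra n-octyl ammonium bromide controls.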

Experiment [8] is described as follows: qHTS assay to identify small molecule agonists of the AP-1 signaling pathway (AID 1159526). Further: potency means the concentration at half of the fitted maximal effect.
In experiment [9] the target is Retinoic acid receptor RXR-alpha (Homo sapiens) (UniProt P19793). Briefly: qHTS assay to identify small molecule agonists of the RXR signaling pathway (AID 1159527). Further: nearly all actives have a fitted effect of over 35% in size. The essentials: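 Agonist mode; 9-cis retinoic acid positive control. HEK 293T UAS-bla reporter cells, 2% charcoal-stripped FBS, 16 hr compound exposure at 37 C/5% CO2. LiveBLAzer B/G FRET substrate 2 hr RT; ex 405, em 460/530 nm.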
Sequence of Retinoic acid receptor RXR-alpha (Homo sapiens) (P19793 whole entry, looked up): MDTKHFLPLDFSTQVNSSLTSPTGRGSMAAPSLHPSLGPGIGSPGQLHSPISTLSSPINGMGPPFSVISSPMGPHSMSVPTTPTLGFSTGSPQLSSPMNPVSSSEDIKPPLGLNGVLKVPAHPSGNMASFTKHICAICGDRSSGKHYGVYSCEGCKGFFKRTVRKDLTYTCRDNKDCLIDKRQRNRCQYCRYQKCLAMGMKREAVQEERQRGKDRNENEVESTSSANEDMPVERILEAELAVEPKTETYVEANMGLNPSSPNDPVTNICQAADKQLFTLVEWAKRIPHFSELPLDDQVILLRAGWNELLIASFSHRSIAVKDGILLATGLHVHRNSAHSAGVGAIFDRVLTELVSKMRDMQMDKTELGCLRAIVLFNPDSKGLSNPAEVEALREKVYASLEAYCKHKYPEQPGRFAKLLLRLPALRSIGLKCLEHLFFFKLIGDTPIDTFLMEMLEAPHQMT

In experiment [10] the target is Nuclear receptor ROR-gamma (Homo sapiens) (UniProt P51449). Kind of experiment: qHTS assay to identify small molecule antagonists of the retinoid-related orphan receptor gamma (ROR-gamma) signaling pathway (AID 1159521; active means well fitted curve in the direction sought with a large enough effect in the repeat runs; an effect the other way counts as inactive or inconclusive). In outline:
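Luminescence readout (ONE-Glo, 30 min RT) after 16 h doxycycline induction; loss of signal scored as antagonism. CHO cells with TET-inducible RORγ and RORE-LUC reporter; compounds added 2 h before 1 uM final doxycycline.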

Among the data in PubChem BioAssay (Tox21) are Potency values, retold here.

Structures are written as SMILES. Inconclusive results are not listed. A number with no mark means an inactive call. Activity calls are given as the source filed them. Unless noted, the call rests on the fitted dose curve.

Regarding `CC(=O)c1cccc([N+](=O)[O-])c1`, the Potency result in experiment [1], in [2], in experiment [3], in experiment [4], in experiment [5] and in experiment [6] was “inactive” in each case. For the same molecule, the Potency entry in experiment [7] and in experiment [8] was “inactive” throughout.
Regarding `CN(C)CCN(Cc1ccccc1)c1ccccn1`, the Potency result in experiment [1], in experiment [3], in experiment [4], in experiment [5], in experiment [6] and in experiment [7] was “inactive” in each case. The Potency result in [9] is “inactive”.
As to `CCc1cc(C2=C(C(=O)O)N(c3ccccc3C(F)(F)F)S(=O)(=O)c3ccccc32)cc2c1OCO2`, the Potency entry in experiment [1], in experiment [2], in experiment [3], in experiment [4], in experiment [5] and in experiment [6] was “inactive” throughout. Moreover, the Potency entry in experiment [7] and in experiment [8] was “inactive” in each case.
For `CN(C)c1ccc(CCO)cc1`, the Potency result in experiment [1], in experiment [2], in [3], in [4], in experiment [5] and in experiment [6] was “inactive” throughout. Further, the Potency entry in [7] is “inactive”.
For the molecule `C=C1[C@H]2CC[C@@H]3[C@H]2C(C)(C)CCC[C@]13C`, the Potency result in [1], in [2], in experiment [3], in experiment [4], in experiment [5] and in [6] was “inactive” in each case. Moreover, the Potency entry in experiment [7], in experiment [8] and in experiment [9] was “inactive” each time.
For `NCCCN1CCOCC1`, the Potency result in experiment [1], in [2], in [3], in [4], in experiment [5] and in [6] was “inactive” throughout. Also, the Potency result in [7] and in experiment [8] was “inactive” in each case.
Consider `CN(C)CCN(Cc1ccc(Cl)cc1)c1ccccn1`, for which the Potency entry in experiment [2], in [3], in [4], in experiment [5], in [6] and in experiment [7] was “inactive” in each case.
Consider `O=C(O)c1ccc(-n2nc(-c3ccccc3O)nc2-c2ccccc2O)cc1`, for which the Potency result in experiment [2], in experiment [3], in [4], in experiment [5], in [6] and in experiment [7] was “inactive” each time. In addition, the Potency entry in [8] is “inactive”.
Consider `CCN(CC)CCOC(=O)C(Cc1cccc2ccccc12)CC1CCCO1` (stereo not given), for which the Potency result in [1], in [2], in experiment [3], in [4], in experiment [5] and in [6] was “inactive” each time. The Potency result in experiment [7] was “inactive”. Also, the Potency in [8] was 21.3 µM (active).
As to `CC(=O)[O][Al]`, the Potency entry in experiment [1], in [2], in [3], in experiment [4], in experiment [5] and in [6] was “inactive” each time. The Potency entry in [7] and in experiment [8] was “inactive” in each case.
Take `CC(=O)c1ccc2c(c1)N(CCCN(C)C)c1ccccc1S2`: the Potency result in experiment [1], in experiment [2], in experiment [3], in experiment [4], in [5] and in experiment [6] was “inactive” in each case. The Potency result in experiment [7] and in [9] was “inactive” in each case.
Take `CCCCCCCCCCCCCCOS(=O)(=O)O`: the Potency in experiment [1] was 43.6 µM (active); in experiment [7] it was 54.9 µM (active). Moreover, the Potency result in experiment [3], in [4], in [5] and in experiment [6] was “inactive” in each case.
`CO[C@@H]1[C@H](OC(=O)/C=C/C=C/C=C/C=C/C(=O)O)CC[C@]2(CO2)[C@H]1[C@@]1(C)O[C@@H]1CC=C(C)C`: the Potency entry in [1], in experiment [2], in [3], in [4], in experiment [5] and in experiment [6] was “inactive” throughout. The Potency entry in experiment [7] and in experiment [8] was “inactive” throughout.
Regarding `NC(=O)C(c1ccccc1)(c1ccccc1)[C@@H]1CCN(CCc2ccc3c(c2)CCO3)C1`, the Potency entry in experiment [2], in experiment [3], in experiment [4], in [5], in experiment [6] and in [7] was “inactive” each time. The Potency entry in experiment [8] is “inactive”.
As for `O=C(O)c1nc(Cl)c(Cl)c(Cl)c1Cl`, the Potency result in [1], in [3], in experiment [4], in experiment [5], in experiment [6] and in [7] was “inactive” each time. Moreover, the Potency result in [8] is “inactive”.
As to `CCOC(=O)c1cccnc1`, the Potency result in experiment [1], in experiment [2], in [3], in experiment [4], in experiment [5] and in experiment [6] was “inactive” each time. For the same molecule, the Potency entry in experiment [7], in experiment [8] and in experiment [9] was “inactive” throughout.
Take `C=CC(=O)OCCOc1ccccc1`: the Potency entry in experiment [1], in experiment [2], in experiment [3], in experiment [4], in experiment [5] and in experiment [6] was “inactive” each time. Further, in experiment [7], the Potency result is “inactive”.
Take `CC(COCCO)OCCO` (stereo not given): the Potency entry in experiment [1], in experiment [2], in [3], in experiment [4], in experiment [5] and in [6] was “inactive” in each case. Further, the Potency result in [7] is “inactive”.
With `CCCCCCCCCCCC(=O)OC[C@@H](O)[C@H]1OC[C@H](OCCO)[C@H]1OCCO`, the Potency result in [3], in experiment [4], in experiment [5], in experiment [6], in experiment [8] and in [9] was “inactive” each time.
For `O=S(c1cc(Cl)cc(Cl)c1O)c1cc(Cl)cc(Cl)c1O`, the Potency entry in experiment [2], in [3], in experiment [4], in experiment [5], in [6] and in [7] was “inactive” throughout.
For the molecule `CCOc1ccc(N=Nc2ccc(/C=C/c3ccc(N=Nc4ccc(OCC)cc4)cc3S(=O)(=O)O)c(S(=O)(=O)O)c2)cc1`, the Potency entry in [1], in experiment [2], in [3], in experiment [4], in experiment [5] and in [6] was “inactive” in each case. For the same molecule, the Potency result in experiment [7] and in experiment [8] was “inactive” in each case.
`COc1ccc2cccc(CCNC(C)=O)c2c1`: the Potency entry in experiment [1], in experiment [3], in experiment [4], in experiment [5], in experiment [6] and in experiment [7] was “inactive” throughout. Further, the Potency result in experiment [8] is “inactive”.
With `O=C(O)CC(=O)C(=O)O`, the Potency result in experiment [2], in experiment [3], in experiment [4], in experiment [5], in experiment [6] and in experiment [7] was “inactive” each time. The Potency entry in experiment [8] and in experiment [9] was “inactive” throughout.
Take `COC(C)OC`: the Potency result in experiment [3], in [4], in experiment [5], in [6], in experiment [8] and in experiment [9] was “inactive” each time.
In the case of `Clc1ccc(Cn2c(CN3CCCC3)nc3ccccc32)cc1`, the Potency entry in experiment [1], in experiment [3], in experiment [4], in [5], in [6] and in [7] was “inactive” each time.
Take `C=C(C)C(=O)OCC`: the Potency entry in [1], in experiment [2], in experiment [3], in experiment [4], in [5] and in [6] was “inactive” throughout. Further, the Potency result in [8] and in experiment [9] was “inactive” each time.
As for `CCCCc1ncc(/C=C(\Cc2cccs2)C(=O)O)n1Cc1ccc(C(=O)O)cc1`, the Potency entry in [1], in experiment [2], in experiment [3], in experiment [4], in experiment [5] and in experiment [7] was “inactive” throughout. For the same molecule, the Potency entry in [9] is “inactive”.
On to `COC(C)(C)CCO`, for which the Potency entry in experiment [1], in [2], in experiment [3], in experiment [4], in experiment [5] and in experiment [7] was “inactive” in each case. Moreover, the Potency entry in experiment [8] and in experiment [9] was “inactive” each time.
Consider `CCO[Si](CCCCl)(OCC)OCC`, for which the Potency entry in experiment [2], in experiment [3], in experiment [4], in experiment [5], in [7] and in experiment [8] was “inactive” throughout. Moreover, in [9], the Potency entry is “inactive”.
Consider `OCCNCc1ccccc1`, for which the Potency entry in experiment [1], in [2], in experiment [3], in experiment [4], in experiment [5] and in [10] was “inactive” each time. Further, the Potency entry in experiment [8] and in [9] was “inactive” throughout.
